Results from article PMC5540273 (PLoS ONE, 2017).

test system: MST4; settings: concentration: 1 μM,replicates: in singlicate; n = 1
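Note: KINOMEscan kinase panel screen.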

Row | SMILES | %Inh
1 | CC(C(=O)NC1CCN(c2ccnc(Nc3ccc(F)cc3)n2)C1)c1ccc(Cl)cc1 (stereo not drawn) [GSK1379713] | 0%
2 | C[C@@H]1CCN(C(=O)N2CCCC2)C[C@@H]1N(C)c1ncnc2[nH]ccc12 | 0%
3 | NC(=O)c1ccc(-c2cc3ncnc(SCC(=O)O)c3s2)cc1 | 0%
